High-throughput results deposited in PubChem BioAssay by National Center for Advancing Translational Sciences (NCATS).
Only a selection was taken, and hits are over-represented in it overall.
Glioma ERSR ind: qHTS for Inducers of the Endoplasmic Reticulum Stress Response (ERSR) in Human Glioma: qHTS; U87-MG GRP78 promoter luciferase reporter, 16 h; Potency, µM, inactives show at the highest dose activation, most hits filed as activators; hit rate 0.02% among 420,000; further: series mostly up to about 76 µM; % of control where 0% means no effect; nearly all actives have a fitted effect of over 35% in size
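Stably transfected U87-MG human glioma cells carrying a GRP78-based luminescent sensor were seeded at 1000 cells/well, pin-dosed with compounds and incubated 16 h. Luciferase reagent was then added, and end-point luminescence was read after 10 min at room temperature.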
VDR inhibitor: Inhibitors of the vitamin D receptor (VDR): qHTS | Vitamin D3 receptor (Homo sapiens), P11473 | VDR-SRC2-3 peptide fluorescence polarization, 2 h | Potency, µM, inactives show max response, negative = inhibition, usual class: inhibitors | hit rate 0.93% among 400,000; further: on the % scale 0 is the no-effect control and ±100 the full control effect
Target sequence (P11473 whole entry, looked up): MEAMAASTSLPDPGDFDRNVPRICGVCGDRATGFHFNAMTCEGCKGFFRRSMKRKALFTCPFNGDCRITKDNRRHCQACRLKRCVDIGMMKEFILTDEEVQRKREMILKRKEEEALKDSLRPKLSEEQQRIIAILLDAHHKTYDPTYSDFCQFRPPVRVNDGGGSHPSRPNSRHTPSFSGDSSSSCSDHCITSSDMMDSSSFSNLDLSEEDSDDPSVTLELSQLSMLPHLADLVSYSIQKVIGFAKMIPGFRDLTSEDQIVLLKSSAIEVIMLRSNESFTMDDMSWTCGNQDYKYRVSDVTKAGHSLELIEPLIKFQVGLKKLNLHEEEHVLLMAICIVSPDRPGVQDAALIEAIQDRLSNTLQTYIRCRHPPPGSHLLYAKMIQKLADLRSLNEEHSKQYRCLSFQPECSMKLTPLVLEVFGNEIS
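Signal is fluorescence polarization, reporting how far test compounds block the interaction of VDR with the SRC2-3 coregulator peptide after a 2 h room-temperature incubation.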
Sfp inh: qHTS Assay for Inhibitors of Bacillus subtilis Sfp phosphopantetheinyl transferase (PPTase); Biochemical Sfp PPTase activity, qHTS; hit rate 3.5% among 310,000; 4'-phosphopantetheinyl transferase ffp (Bacillus subtilis), Q9F4F7; Potency, µM, without a hit: largest response in the series, negative = inhibition, usual class: inhibitors;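 further: the enzyme is Sfp with the accession as filed and its product quenches rhodamine fluorescence; 0% = enzyme reaction without inhibitor and -100% = no enzyme wells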
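Fluorescence-quenching assay with 15 nM Sfp, 5 uM rhodamine-CoA and 12.5 uM BHQ-2-labelled ybbR peptide in pH 7.6 Hepes/MgCl2 buffer. Enzyme was pre-incubated with compound for 15 min at room temperature. Rate was taken from the 30-min fluorescence change (525/598 nm).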
ALOX12 inh: Primary qHTS assay for inhibitors of human arachidonate 12S-lipoxygenase (ALOX12): Round 2; hit rate 1.1% among 580,000; purified 12hLO, xylenol orange hydroperoxide absorbance; Potency, µM (top dose mostly 108 µM), for the others: top-dose activity change, negative = inhibition, actives largely listed as inhibitors; further: on the % scale 0 is the no-effect control and ±100 the full control effect
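Purified human 12hLO (150 nM final) in 25 mM Hepes, 0.01% Triton X-100, pH 7.0 was preincubated 15 min at room temperature with compound. Then 40 uM arachidonic acid was added, 30 min. Hydroperoxide was read by Fe-XO absorbance ratio 573/405 nm.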
G9a block: qHTS Assay for Inhibitors of Histone Lysine Methyltransferase G9a | hit rate 8.8% among 350,000 | G9a H3K9 monomethylation, AlphaScreen, 2 h | Histone-lysine N-methyltransferase EHMT2 (Homo sapiens), Q96KQ7 | Potency, µM (titrated, usually from 102 µM), without a hit: top-dose activity, negative = inhibition, hits mostly inhibitors | AID 504332, 2011; further: on the % scale 0 is the no-effect control and ±100 the full control effect; nearly all actives have a fitted effect of over 75% in size
Target sequence (Q96KQ7 913-1193 limits assumed): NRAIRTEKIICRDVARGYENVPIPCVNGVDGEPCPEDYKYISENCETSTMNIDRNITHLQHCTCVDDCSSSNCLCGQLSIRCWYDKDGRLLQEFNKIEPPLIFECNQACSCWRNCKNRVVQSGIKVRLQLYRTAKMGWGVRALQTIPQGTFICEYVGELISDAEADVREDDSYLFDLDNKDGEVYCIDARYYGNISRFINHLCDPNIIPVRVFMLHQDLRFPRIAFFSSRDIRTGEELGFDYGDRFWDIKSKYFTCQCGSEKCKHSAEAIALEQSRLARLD
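Signal arises when biotinylated H3K9 peptide, once monomethylated, bridges streptavidin donor and antibody-captured acceptor beads. Enzyme at 20 nM was preincubated 15 min with test compounds; peptide 500 nM and SAM 20 uM then reacted for 2 h.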
* = called active by the depositor; ? = inconclusive; nt = no result shown; ! = not active in a repeat; [ ] = another dose, or the depositor's remark. The call rests on the fitted dose curve; in most records, active means well fitted curve in the direction sought with a large enough effect; inconclusive means small, poorly fitted or top-dose-only effect, or another doubt; inactive means no such curve, though single readings can be large; an effect the other way counts as inactive or inconclusive. Potency means the concentration at half of the fitted maximal effect.

SMILES	Glioma ERSR ind	VDR inhibitor	Sfp inh	ALOX12 inh	G9a block
CCC1Oc2ccc(NC(=O)c3ccccc3OC)cc2CN(Cc2ccc(OC)cc2)C1=O (stereo unspecified)	nt	nt	nt	-15%	nt
Cc1cc(SCC(=O)N(CC(C)C)c2c(N)n(CC(C)C)c(=O)[nH]c2=O)nc2ccccc12	-3%	?	nt	?	6.3µM*
CCN(CC)c1ccc(NC(=O)COC(=O)CCC(=O)c2ccc(F)cc2)cc1	-7%	12%	-4%	?	1.6µM*
CN(CC(=O)NC1(C)CCS(=O)(=O)C1)Cc1ccc(Cl)c(Cl)c1 (stereo unspecified)	nt	nt	nt	-1%	nt
CCc1ccc(Nc2n[n+](C)c(-c3ccncc3)s2)cc1	-1%	79µM*	79µM*	?	nt
CC(C)c1nn2c(=O)cc(CN3CCN(c4ncccn4)CC3)nc2s1	nt	nt	nt	-11%	nt
COc1ccc(-c2nnc(SCC(=O)Nc3cc(OC)cc(OC)c3)[nH]c2=O)cc1	nt	nt	nt	1%	nt
C=CCOc1cccc(C2/C(=C(\O)c3ccc4c(c3)OCCO4)C(=O)C(=O)N2Cc2cccnc2)c1 (stereo unspecified)	-1%	5%	15%	-2%	nt
CO/N=C(\C(=O)N[C@@H]1C(=O)N2C(C(=O)O)=C(COC(C)=O)CS[C@@H]12)c1csc(N)n1	-3%	?	?	nt	-39%[12.7 µM]
Cc1nc2nc(SCC(=O)C(C)(C)C)[nH]c2cc1Br	-4%	5%	12%	0%	-5%
COc1ccccc1Oc1c(CCC(=O)NCc2ccccc2)c(C)nn1-c1ccc(F)cc1	nt	nt	nt	23%	nt
CN(C)[S+](=O)([O-])c1ccc2c(c1)OCCN(Cc1ccccn1)C2	nt	nt	nt	22%[176 µM]	nt
CN(C)/[N+]([O-])=N/Oc1cc(O/[N+]([O-])=N/N2CCCC2CO)c([N+](=O)[O-])cc1[N+](=O)[O-] (stereo unspecified)	-6%	1%	79µM*	nt	nt
Cc1csc(SCC(=O)Nc2ccc(C(N)=O)cc2)n1	nt	nt	nt	-20%	nt
Cc1cccc(NC(=O)CC(=O)Nc2cccc(C)c2)c1	1%	23%	4%	16%	18%
O=c1c(Br)c(-c2ccccc2Br)[nH]c2ccccc12	nt	nt	nt	-16%	nt
O=C(CSc1nnc(C2CC2)n1Cc1ccccc1)c1cc2ccccc2o1	1%	?	-13%	0%	45µM*
COc1ccc(/C=N/c2c(-c3ccco3)nc3ccccn23)cc1OC	-2%	?	-17%	?	71µM*
O=C(c1ccc(F)cc1)N1CCN(c2ccc([N+](=O)[O-])c(N3CCCCC3)c2)CC1	3%	-1%	1%	-9%	28µM*
Oc1c(C(c2ccc(F)cc2)N2CCc3ccccc3C2)sc2ncnn12 (stereo unspecified)	-3%	8%	-12%	-16%	7.9µM*
CCN(C(=O)c1cc2ccc(OC)cc2[nH]1)C1CCCCC1	nt	nt	nt	-20%	nt
Cc1cccc(Oc2nc(-c3ccncc3)nc3ccccc23)c1C	nt	nt	nt	-8%	nt
COCCn1c(SCc2ccc3c(c2)OCO3)nnc1-c1ccc(Cl)cc1	nt	nt	nt	2%	nt
COc1ccc(NC(=O)C2CC(=O)N(c3ccc(C)cc3)C2)cc1S(=O)(=O)N1CCCCC1 (stereo unspecified)	1%	nt	nt	-19%	nt
Cn1c(N)c(C(=O)/C=C/c2ccccc2)c(=O)[nH]c1=O	2%	20%	50µM*	1%	?
SMILES	Glioma ERSR ind	VDR inhibitor	Sfp inh	ALOX12 inh	G9a block
Fc1ccc(Nc2ncnc3ccccc23)cc1	-1%	4%	-1%	?	56µM*
COc1ccc(/C=C/c2nc(C#N)c(NCCCn3ccnc3)o2)cc1OC	nt	nt	nt	23%	nt
CN(C)C(=S)N=c1ssc(=S)n1Cc1ccccc1	14%	40µM*	nt	?	nt
CCOc1ccc(C(=O)/C=C/c2cn(CC(O)CN3CCc4ccccc43)c3ccccc23)cc1 (stereo unspecified)	-5%	19%	nt	-28%	-27%[59 µM]
CCc1ccc(N=C2NC(=O)/C(=C/c3cc(Br)c(OCC(=O)O)c(OC)c3)S2)cc1	-3%	?	2%	19%	50µM*
COc1ccccc1CNC(=O)CSc1nnc(-c2ccco2)n1C	nt	nt	nt	1%	nt
COc1ccccc1NCC(=O)N/N=C(\C)c1ccc(Br)s1	-4%	-14%	17%	7%	?
CC(=O)Nc1sc(NC(=O)c2ccc(Cl)cc2)nc1-c1cccs1	-5%	-2%	1%	?	nt
Cc1c(Cl)cccc1NC(=O)Nc1c(C)n(C)n(-c2ccccc2)c1=O	-2%	-5%	12%	4%	79µM*
COc1ccc(C(=O)NC(=S)NNC(=O)Cc2cccs2)cc1	0%	-2%	12%	?	11µM*
O=C(CS(=O)c1ccc(C(F)(F)F)cc1[N+](=O)[O-])Oc1ccccc1 (stereo unspecified)	-17%	0%	13%	?	50µM*
NCCCCNCCCN	2%	1%	?	?	11µM*!
O=C(O)CCc1ccc(-c2ccccc2)n1-c1cccc(O)c1	1%	13%	-17%	?	?
COc1ccc2c(c1)C1=NN(/C(C)=C/C(C)=O)C(c3cccc(F)c3)C1CC2 (stereo unspecified)	8%	-10%	-20%	-21%	45µM*
COC(=O)c1ccc(Oc2coc3cc(OCc4ccccc4)ccc3c2=O)cc1	nt	nt	nt	3%	nt
COc1cccc(CCC(=O)N2CCC(Cc3nc(C4CC4)n[nH]3)CC2)c1	nt	nt	nt	37%	nt
COc1ccc(NC(=O)C2=CC(c3ccc4c(c3)OCO4)=NS(=O)(=O)N2C)cc1OC	2%	8%	nt	5%	-9%[59 µM]
O=C(CCC1CCCC1)Nc1nc2ccccc2s1	nt	nt	nt	3%	nt
O=c1c2sccc2[nH]c(=S)n1-c1ccccc1	-2%	-2%	79µM*	?	?
COC(=O)c1ccc(CNC(=O)CSc2nc3ccccc3[nH]2)cc1	-1%	9%	18%	-10%	40µM*
O=C(CCCN1C(=O)/C(=C\c2cccs2)SC1=S)Nc1cccc(C(=O)O)c1	3%	2%	4%	-25%	?
Cc1cccc(C(=O)NN2S(=O)(=O)c3ccccc3S2(=O)=O)c1	-7%	6%	50µM*	0%	7.1µM*
CCc1noc(C)c1C(=O)N1CCN(S(=O)(=O)c2ccc(C(C)=O)cc2)CC1	-4%	-1%	nt	?	40µM*
Oc1ccc(Br)cc1-c1cc(-c2ccccc2)n[nH]1	4%	2%	-16%	21%	6%[59 µM]
CCOc1ccc(S(=O)(=O)N2Cc3ccccc3CC2C(=O)O)cc1 (stereo unspecified)	-10%	-5%	24%	10%	50µM*
O=[N+]([O-])c1cccc(NC(=S)NCc2ccncc2)c1	-3%	-27%	13µM*	-24%	35µM*
